From PubChem BioAssay AID1159580 (chemical genetic matrix, 2015)
Out of some 5,500 compounds screened, about 2,000 (36%) were called active. Not shown: some 18% with an inconclusive outcome. The list shows a part of the results. A number with no mark means an inactive call. No stated cut-off is given here; in the data, active means normalized growth mostly below about 0.91 (no sharp cut-off); inconclusive means no clear call, values can overlap the other calls; inactive means mostly above about 0.92.

Test: chemical genetic growth profiling, strain panel (AID 1159580);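 further: tested at 20 µM; growth read once vehicle control cultures reached saturation at 30 °C; 1 = growth at the plate median or of vehicle wells; lower values mean less growth of the strain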
Conditions: S. cerevisiae deletion strains, growth OD
[1] = locus YDL101C, strain DUN1, hits give low values
[2] = locus YGR078C, strain PAC10, hits give low values
[3] = locus YHR030C, strain SLT2, hits give low values
[4] = locus YNL322C, strain KRE1, hits give low values
[5] = locus YPL241C, strain CIN2, hits give low values
[6] = locus YAR019C, strain CDC15, hits give low values
[7] = locus YBL105C, strain PKC1, hits give low values
[8] = locus YBR135W, strain CKS1, hits give low values
[9] = locus YBR136W, strain MEC1, hits give low values
[10] = locus YBR160W, strain CDC28, hits give low values
[11] = locus YDL017W, strain CDC7, hits give low values
[12] = locus YDL028C, strain MPS1, hits give low values
[13] = locus YDL108W, strain KIN28, hits give low values
[14] = locus YDL132W, strain cdc53, hits give low values
[15] = locus YDL214C, strain PRR2, hits give low values
[16] = locus YDR052C, strain DBF4, hits give low values
[17] = locus YDR054C, strain cdc34, hits give low values
[18] = locus YDR226W, strain ADK1, hits give low values
[19] = locus YDR477W, strain SNF1, hits give low values
[20] = locus YER123W, strain YCK3, hits give low values
[21] = locus YER133W, strain GLC7, hits give low values
[22] = locus YFL009W, strain cdc4, hits give low values
[23] = locus YFL029C, strain CAK1, hits give low values
[24] = locus YFR003C, strain YPI1, hits give low values
[25] = locus YFR019W, strain FAB1, hits give low values
[26] = locus YFR028C, strain CDC14, hits give low values
[27] = locus YGR040W, strain KSS1, hits give low values
[28] = locus YGR052W, strain FMP48, hits give low values
[29] = locus YGR092W, strain DBF2, hits give low values
[30] = locus YHR079C, strain IRE1, hits give low values
[31] = locus YHR082C, strain KSP1, hits give low values
[32] = locus YHR205W, strain SCH9, hits give low values
[33] = locus YIL147C, strain SLN1, hits give low values
[34] = locus YJL095W, strain BCK1, hits give low values
[35] = locus YJL128C, strain PBS2, hits give low values
[36] = locus YJL157C, strain FAR1, hits give low values
[37] = locus YJR016C, strain ILV3, hits give low values
[38] = locus YJR066W, strain TOR1 (second series), hits give low values
[39] = locus YJR066W, strain TOR1, hits give low values
[40] = locus YKL048C, strain ELM1, hits give low values
[41] = locus YKL067W, strain YNK1, hits give low values
[42] = locus YKL101W, strain HSL1, hits give low values
[43] = locus YKL193C, strain SDS22, hits give low values
[44] = locus YKL203C, strain TOR2, hits give low values
[45] = locus YLR113W, strain HOG1, hits give low values
[46] = locus YLR133W, strain CKI1, hits give low values
[47] = locus YLR403W, strain SFP1, hits give low values
[48] = locus YML070W, strain DAK1, hits give low values
[49] = locus YMR001C, strain CDC5, hits give low values
[50] = locus YMR205C, strain PFK2 (second series), hits give low values
[51] = locus YMR277W, strain FCP1, hits give low values
[52] = locus YNL006W, strain LST8, hits give low values
[53] = locus YNL020C, strain ARK1, hits give low values
[54] = locus YNL161W, strain CBK1, hits give low values
[55] = locus YNL183C, strain NPR1, hits give low values
[56] = locus YNL207W, strain RIO2, hits give low values
[57] = locus YNL222W, strain SSU72, hits give low values
[58] = locus YNL307C, strain MCK1 (second series), hits give low values
[59] = locus YOL078W, strain AVO1, hits give low values
[60] = locus YOL136C, strain PFK27, hits give low values
[61] = locus YOR061W, strain CKA2, hits give low values
[62] = locus YOR119C, strain RIO1, hits give low values
[63] = locus YOR231W, strain MKK1, hits give low values
[64] = locus YOR329C, strain SCD5, hits give low values
[65] = locus YPL031C, strain PHO85, hits give low values
[66] = locus YPL153C, strain RAD53, hits give low values
[67] = locus YPL204W, strain HRR25, hits give low values
[68] = locus YPL209C, strain IPL1, hits give low values
[69] = locus YPL256C, strain CLN2, hits give low values
[70] = locus YPR025C, strain CCL1, hits give low values
[71] = locus YPR106W, strain ISR1, hits give low values
[72] = locus YPR111W, strain DBF20, hits give low values
[73] = strain NNK1, hits give low values
[74] = strain TSCII, hits give low values

ON=C(c1cccs1)c1cccs1
normalized growth (locus YAL013W, strain DEP1, hits give low values): 0.947 | normalized growth (locus YBR229C, strain ROT2, hits give low values): 0.94 | normalized growth [1]: 0.94 | normalized growth (locus YDL134C, strain PPH21, hits give low values): 0.989 | normalized growth (locus YDR150W, strain NUM1, hits give low values): 0.921 | normalized growth (locus YEL061C, strain CIN8, hits give low values): 0.947 | normalized growth [2]: 0.928 | normalized growth [3]: 0.383 (active) | normalized growth (locus YHR087W, strain rtc3, hits give low values): 0.965 | normalized growth (locus YJR043C, strain POL32, hits give low values): 0.944 | normalized growth (locus YJR075W, strain HOC1, hits give low values): 0.927 | normalized growth (locus YLR039C, strain RIC1, hits give low values): 0.62 (active) | normalized growth (locus YLR058C, strain SHM2 (second series), hits give low values): 0.959 | normalized growth (locus YLR085C, strain ARP6, hits give low values): 0.673 (active) | normalized growth (locus YLR262C, strain YPT6, hits give low values): 0.657 (active) | normalized growth (locus YML094W, strain GIM5, hits give low values): 0.903 | normalized growth (locus YMR219W, strain ESC1, hits give low values): 0.963 | normalized growth (locus YMR263W, strain SAP30, hits give low values): 0.957 | normalized growth (locus YMR307W, strain GAS1, hits give low values): 0.657 (active) | normalized growth (locus YNL128W, strain TEP1, hits give low values): 1 | normalized growth (locus YNL153C, strain GIM3, hits give low values): 0.958 | normalized growth (locus YNL298W, strain CLA4 (second series), hits give low values): 0.893 | normalized growth [4]: 0.924 (active) | normalized growth (locus YNR030W, strain Alg12, hits give low values): 0.895 | normalized growth (locus YOL006C, strain TOP1, hits give low values): 0.896 | normalized growth (locus YPL055C, strain LGE1, hits give low values): 0.941 | normalized growth [5]: 0.876 | normalized growth (locus YPR135W, strain CTF4, hits give low values): 0.637 (active)

O=[N+]([O-])c1cc(Cl)cc([N+](=O)[O-])c1Nc1ccccc1
normalized growth [6]: 0.924 | normalized growth [7]: 0.927 | normalized growth [8]: 0.916 | normalized growth [9]: 0.923 | normalized growth [10]: 0.918 | normalized growth [11]: 0.937 | normalized growth [12]: 0.925 | normalized growth [1]: 0.919 | normalized growth [13]: 0.935 | normalized growth [14]: 0.91 | normalized growth [15]: 0.986 | normalized growth [16]: 0.94 | normalized growth [17]: 0.893 | normalized growth [18]: 0.934 | normalized growth [19]: 0.949 | normalized growth [20]: 0.975 | normalized growth [21]: 0.977 | normalized growth [22]: 0.917 | normalized growth [23]: 0.929 | normalized growth [24]: 0.938 | normalized growth [25]: 0.963 | normalized growth [26]: 0.942 | normalized growth [27]: 0.963 | normalized growth [28]: 1.1 | normalized growth [29]: 0.89 | normalized growth [3]: 0.824 (active) | normalized growth [30]: 0.976 | normalized growth [31]: 0.997 | normalized growth [32]: 0.965 | normalized growth [33]: 0.933 | normalized growth [34]: 0.921 | normalized growth [35]: 0.916 | normalized growth [36]: 0.957 | normalized growth [37]: 0.936 | normalized growth [38]: 0.946 | normalized growth [39]: 0.969 | normalized growth [40]: 0.93 | normalized growth [41]: 0.982 | normalized growth [42]: 0.96 | normalized growth [43]: 0.932 | normalized growth [44]: 0.989 | normalized growth [45]: 0.923 | normalized growth [46]: 0.954 | normalized growth [47]: 0.992 | normalized growth [48]: 0.987 | normalized growth [49]: 0.929 | normalized growth [50]: 0.998 | normalized growth [51]: 0.936 | normalized growth [52]: 0.926 | normalized growth [53]: 0.928 | normalized growth [54]: 0.92 | normalized growth [55]: 0.992 | normalized growth [56]: 0.935 | normalized growth [57]: 0.936 | normalized growth [58]: 0.943 | normalized growth [59]: 0.922 | normalized growth [60]: 0.981 | normalized growth [61]: 0.968 | normalized growth [62]: 1.03 | normalized growth [63]: 0.962 | normalized growth [64]: 0.926 | normalized growth [65]: 0.948 | normalized growth [66]: 0.965 | normalized growth [67]: 0.946 | normalized growth [68]: 0.933 | normalized growth [69]: 0.972 | normalized growth [70]: 0.922 | normalized growth [71]: 0.949 | normalized growth [72]: 0.934 | normalized growth [73]: 0.954 | normalized growth [74]: 0.915

O=C(Nc1ccccc1)Nc1ccc(Cl)cc1[N+](=O)[O-]
normalized growth [6]: 0.977 | normalized growth [7]: 0.973 | normalized growth [8]: 0.976 | normalized growth [9]: 0.977 | normalized growth [10]: 0.964 | normalized growth [11]: 0.975 | normalized growth [12]: 0.974 | normalized growth [1]: 0.987 | normalized growth [13]: 0.988 | normalized growth [14]: 0.962 | normalized growth [15]: 0.917 | normalized growth [16]: 0.968 | normalized growth [17]: 0.97 | normalized growth [18]: 0.968 | normalized growth [19]: 0.947 | normalized growth [20]: 0.92 | normalized growth [21]: 0.959 | normalized growth [22]: 0.961 | normalized growth [23]: 0.977 | normalized growth [24]: 0.989 | normalized growth [25]: 0.933 | normalized growth [26]: 0.974 | normalized growth [27]: 0.938 | normalized growth [28]: 1.01 | normalized growth [29]: 0.932 | normalized growth [3]: 0.721 (active) | normalized growth [30]: 0.872 | normalized growth [31]: 0.926 | normalized growth [32]: 0.874 | normalized growth [33]: 0.972 | normalized growth [34]: 0.847 | normalized growth [35]: 0.958 | normalized growth [36]: 0.946 | normalized growth [37]: 0.972 | normalized growth [38]: 0.928 | normalized growth [39]: 0.903 | normalized growth [40]: 0.925 | normalized growth [41]: 0.93 | normalized growth [42]: 0.921 | normalized growth [43]: 0.968 | normalized growth [44]: 0.976 | normalized growth [45]: 0.888 | normalized growth [46]: 0.92 | normalized growth [47]: 0.944 | normalized growth [48]: 0.909 | normalized growth [49]: 0.977 | normalized growth [50]: 0.941 | normalized growth [51]: 0.974 | normalized growth [52]: 0.976 | normalized growth [53]: 0.909 | normalized growth [54]: 0.976 | normalized growth [55]: 0.906 | normalized growth [56]: 0.96 | normalized growth [57]: 0.985 | normalized growth [58]: 0.916 | normalized growth [59]: 0.97 | normalized growth [60]: 0.892 | normalized growth [61]: 0.956 | normalized growth [62]: 1.01 | normalized growth [63]: 0.835 | normalized growth [64]: 0.978 | normalized growth [65]: 0.948 | normalized growth [66]: 0.942 | normalized growth [67]: 0.925 | normalized growth [68]: 0.975 | normalized growth [69]: 0.809 (active) | normalized growth [70]: 0.979 | normalized growth [71]: 0.975 | normalized growth [72]: 0.963 | normalized growth [73]: 0.952 | normalized growth [74]: 0.965

O=C(Nc1ccccc1)c1cc([N+](=O)[O-])ccc1Cl
normalized growth (locus YAL040C, strain CLN3, hits give low values): 1.07 | normalized growth (locus YCL061C, strain MRC1 (second series), hits give low values): 0.989 | normalized growth (locus YDR363W, strain ESC2, hits give low values): 0.967 | normalized growth (locus YER002W, strain NOP16, hits give low values): 0.972 | normalized growth [2]: 0.974 | normalized growth (locus YGR229C, strain SMI1, hits give low values): 0.996 | normalized growth (locus YNL175C, strain NOP13, hits give low values): 0.996 | normalized growth (locus YNL197C, strain WHI3, hits give low values): 0.969 | normalized growth (locus YNL224C, strain SQS1, hits give low values): 0.976 | normalized growth [4]: 0.999 | normalized growth (locus YOR083W, strain WHI5 (second series), hits give low values): 0.958 | normalized growth [5]: 1
